Results published in PubChem BioAssay (NCATS).
Values without a mark were called inactive. Inconclusive results are not listed. Active and inactive are the calls of the source. Unless noted, calls come from the whole dose curve; as a rule, active = well fitted curve in the direction sought with a large enough effect; inconclusive = small, poorly fitted or top-dose-only effect, or another doubt; inactive = no such curve, though single readings can be large; an effect the other way counts as inactive or inconclusive.

Tests used:
[1] = AP1 Signaling Pathway (AID 357; active = well fitted curve in either direction with a large enough effect, not every such curve was filed as active;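 note: ME-180 reporter cells stimulated with EGF at its EC50 level; % is set by controls: 0 for no effect and ±100 for the full control effect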); conditions: ME-180 AP-1-bla reporter, EGF-induced, beta-lactamase ratio, 5 h; at 7.69 µM (top of the series) unless noted
Method in brief: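 A ratiometric CCF4 readout (405 nm excitation; 460 and 530 nm emission) quantified AP-1-driven beta-lactamase in ME-180 cells after 5 h with compound and EC50 EGF; AC50 values were derived for activators and inhibitors.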

[2] = biological target: Cytochrome P450 1A2 (Homo sapiens) (UniProt P05177); assay: p450-cyp1a2 (AID 410; calls by dose curve; note: potency is the fitted concentration of half-maximal effect); conditions: recombinant CYP1A2, luciferin-ME demethylation, luminescence; series mostly up to 57 µM
Sequence of Cytochrome P450 1A2 (Homo sapiens) (P05177 whole entry, looked up): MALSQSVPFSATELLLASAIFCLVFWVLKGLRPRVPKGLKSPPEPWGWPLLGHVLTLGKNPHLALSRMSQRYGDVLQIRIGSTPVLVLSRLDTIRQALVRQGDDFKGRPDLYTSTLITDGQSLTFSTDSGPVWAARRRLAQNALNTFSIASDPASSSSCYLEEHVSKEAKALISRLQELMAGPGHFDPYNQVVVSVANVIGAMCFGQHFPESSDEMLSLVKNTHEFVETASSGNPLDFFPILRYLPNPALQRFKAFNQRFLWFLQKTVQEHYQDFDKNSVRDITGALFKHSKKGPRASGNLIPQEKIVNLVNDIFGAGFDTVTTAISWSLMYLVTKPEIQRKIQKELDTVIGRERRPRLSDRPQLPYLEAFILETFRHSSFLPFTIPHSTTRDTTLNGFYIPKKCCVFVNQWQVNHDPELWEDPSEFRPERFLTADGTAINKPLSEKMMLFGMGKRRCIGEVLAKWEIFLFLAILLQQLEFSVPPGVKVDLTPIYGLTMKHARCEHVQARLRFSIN
Method in brief: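 Human CYP1A2 (20nM) demethylated Luciferin-ME at its Km (100uM) in 100mM KPO4. After 10 min compound preincubation, NADPH regeneration ran the reaction 60 min at room temperature. Luciferin was read by luminescence, normalized to 57 uM furafylline.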

[3] = NFAT Signaling Pathway (AID 444; active = well fitted curve in either direction with a large enough effect, not every such curve was filed as active;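 note: carbachol stimulus at about its EC50 of 1 µM final; % is set by controls: 0 for no effect and ±100 for the full control effect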); conditions: Jurkat NFAT-bla M1, carbachol, beta-lactamase ratio, 5 h; at 7.69 µM (top of the series) unless noted
Method in brief: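 Jurkat cells carrying an NFAT-driven β-lactamase reporter and co-transfected muscarinic M1 receptor were treated with compound plus carbachol (1 uM final, an EC50 level) for 5 h at 37 °C. CCF4 loading followed for 1 h at RT; 460/530 nm ratio gave %activity.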

[4] = Stat Signaling Pathway (AID 446; active = well fitted curve in either direction with a large enough effect, not every such curve was filed as active;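 note: ME-180 cervical cancer cells given 40 pM IL-6 alongside compound; SIE-controlled beta-lactamase reporter measured as 460/530 nm FRET emission ratio; % is set by controls: 0 for no effect and ±100 for the full control effect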); conditions: ME-180 SIE beta-lactamase reporter, IL-6 stimulated, 5 h; at 7.69 µM (top of the series) unless noted
Method in brief: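 ME-180 SIE-bla cells; overnight plating; cpd + IL-6 40 pM, 5 h, 37 C; LiveBLAzer 2.5 h RT; 460/530 nm emission ratio. Normalized to 300 pM IL-6 and 125 nM JAK inhibitor controls.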

[5] = biological target: Glucocorticoid receptor (Homo sapiens) (UniProt P04150); assay: GR-EFC Redistribution (AID 451; calls by dose curve; note: potency is the fitted concentration of half-maximal effect); conditions: CHO-K1 GR-EFC translocation, beta-gal luminescence, 2 h
Sequence of Glucocorticoid receptor (Homo sapiens) (P04150 whole entry, looked up, the tested form may be a part): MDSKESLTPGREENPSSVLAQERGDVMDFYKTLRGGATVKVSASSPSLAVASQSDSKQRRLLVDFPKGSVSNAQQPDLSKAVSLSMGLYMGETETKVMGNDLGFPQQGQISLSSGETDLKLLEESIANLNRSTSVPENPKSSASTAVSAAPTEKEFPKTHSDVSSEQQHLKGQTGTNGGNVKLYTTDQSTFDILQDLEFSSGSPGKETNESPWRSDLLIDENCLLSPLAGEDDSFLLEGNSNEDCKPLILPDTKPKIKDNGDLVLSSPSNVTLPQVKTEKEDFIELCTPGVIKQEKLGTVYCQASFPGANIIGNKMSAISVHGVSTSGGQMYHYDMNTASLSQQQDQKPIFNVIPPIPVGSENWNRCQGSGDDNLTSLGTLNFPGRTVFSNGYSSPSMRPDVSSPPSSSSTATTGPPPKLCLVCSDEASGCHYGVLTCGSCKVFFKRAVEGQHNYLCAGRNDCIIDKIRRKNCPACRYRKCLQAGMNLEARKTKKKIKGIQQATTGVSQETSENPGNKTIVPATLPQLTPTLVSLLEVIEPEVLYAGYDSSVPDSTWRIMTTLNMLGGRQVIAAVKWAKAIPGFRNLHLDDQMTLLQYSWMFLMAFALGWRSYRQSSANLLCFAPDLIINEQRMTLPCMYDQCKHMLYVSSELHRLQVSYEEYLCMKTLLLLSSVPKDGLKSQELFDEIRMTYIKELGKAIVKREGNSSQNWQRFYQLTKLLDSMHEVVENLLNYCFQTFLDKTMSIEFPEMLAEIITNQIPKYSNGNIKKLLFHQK
Method in brief: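 CHO-K1 cells stably expressing nuclear-localized β-gal enzyme acceptor and GR fused C-terminally to the enzyme donor fragment; ligand-driven nuclear translocation restores β-gal by complementation. Compounds titrated up to 46 uM final, 2 h at 37 °C; luminescence read.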

[6] = biological target: Mitogen-activated protein kinase 10 (Mus musculus) (UniProt Q61831); assay: JNK3 AlphaScreen Assay (AID 530; active = well fitted curve in either direction with a large enough effect, not every such curve was filed as active;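 note: kinase came from lysate of stimulated human HepG2 cells; signal reports phosphorylation of biotinylated GST-cJun 1-79 at Ser73 with 10 µM ATP; % is set by controls: 0 for no effect and ±100 for the full control effect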); conditions: JNK3 lysate, c-Jun phosphorylation; series mostly up to 57.1 µM
Method in brief: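 JNK3 came from HepG2 lysates pre-activated with IL-1beta and TNF-alpha and phosphorylated biotinylated GST-cJun (1-79) at 10 uM ATP, pH 7.6, room temperature. Compounds were titrated. AlphaScreen signal used anti-phospho-cJun (Ser73) antibody.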

[7] = biological target: 3',5'-cyclic-AMP phosphodiesterase 4B (Homo sapiens) (UniProt Q07343); assay: qHTS Assay for Inhibitors of PDE-IV (AID 607; active = well fitted activation curve with a large enough effect in the main read-out, with a control signal flat, not every such curve was filed as active; note: % of control where 0% means no effect); conditions: HEK293 ACTOne CNG channel cells, membrane potential fluorescence; series mostly up to 22.9 µM
Sequence of 3',5'-cyclic-AMP phosphodiesterase 4B (Homo sapiens) (Q07343 whole entry, looked up): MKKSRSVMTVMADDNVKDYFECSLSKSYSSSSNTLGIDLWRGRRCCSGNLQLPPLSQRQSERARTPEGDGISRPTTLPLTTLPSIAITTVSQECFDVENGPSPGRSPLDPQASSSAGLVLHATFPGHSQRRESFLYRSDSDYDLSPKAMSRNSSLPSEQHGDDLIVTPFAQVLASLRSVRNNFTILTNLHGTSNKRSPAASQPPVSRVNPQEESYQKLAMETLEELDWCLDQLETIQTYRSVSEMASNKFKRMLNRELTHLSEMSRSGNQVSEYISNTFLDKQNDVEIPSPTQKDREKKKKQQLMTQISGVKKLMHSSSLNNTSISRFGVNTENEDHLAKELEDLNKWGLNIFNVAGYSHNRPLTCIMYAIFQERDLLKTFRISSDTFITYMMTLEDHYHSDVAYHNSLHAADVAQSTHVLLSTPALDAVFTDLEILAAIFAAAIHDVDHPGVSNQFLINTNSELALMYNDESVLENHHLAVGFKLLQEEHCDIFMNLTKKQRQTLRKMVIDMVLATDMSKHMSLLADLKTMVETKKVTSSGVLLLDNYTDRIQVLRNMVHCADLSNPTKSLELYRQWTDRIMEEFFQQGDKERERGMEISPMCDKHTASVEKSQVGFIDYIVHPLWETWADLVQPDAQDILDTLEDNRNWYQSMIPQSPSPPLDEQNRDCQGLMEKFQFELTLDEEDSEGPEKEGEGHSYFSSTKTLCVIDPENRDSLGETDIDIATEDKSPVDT
Method in brief: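 ACTOne HEK293 cells carry a modified cAMP-gated CNG channel and express endogenous PDE4; plated 1000 cells/well, compounds up to 22.9 uM final. Membrane-potential dye fluorescence (ex 535/em 590) was read; parental cells received 10 uM forskolin + 100 uM RO 20-1724.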

[8] = biological target: Cytochrome P450 3A4 (Homo sapiens) (UniProt P08684); assay: qHTS Assay for Activators of Cytochrome P450 3A4 (AID 885); conditions: recombinant CYP3A4, Luciferin-PPXE luminescence, 60 min; series mostly up to 57.1 µM; note: nearly all actives have a fitted effect of over 65% in size
Sequence of Cytochrome P450 3A4 (Homo sapiens) (P08684 whole entry, looked up): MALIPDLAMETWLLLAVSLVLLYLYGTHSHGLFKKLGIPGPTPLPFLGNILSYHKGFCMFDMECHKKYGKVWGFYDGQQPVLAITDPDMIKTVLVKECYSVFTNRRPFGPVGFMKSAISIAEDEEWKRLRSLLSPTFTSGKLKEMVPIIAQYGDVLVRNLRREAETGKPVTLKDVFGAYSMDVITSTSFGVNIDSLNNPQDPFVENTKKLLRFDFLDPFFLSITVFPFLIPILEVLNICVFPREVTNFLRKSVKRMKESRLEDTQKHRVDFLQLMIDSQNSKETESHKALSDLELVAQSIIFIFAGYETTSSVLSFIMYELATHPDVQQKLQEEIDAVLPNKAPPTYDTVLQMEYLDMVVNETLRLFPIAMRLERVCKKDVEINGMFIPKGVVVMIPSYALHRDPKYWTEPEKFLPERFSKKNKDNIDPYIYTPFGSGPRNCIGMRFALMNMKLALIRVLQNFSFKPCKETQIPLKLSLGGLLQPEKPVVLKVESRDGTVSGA
Method in brief: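 20nM CYP3A4 + 25uM Luciferin-PPXE (=KM), 200mM KPO4; cpd 10 min RT; NADPH regen, 60 min RT; stop w/ detection buffer, 20 min; luminescence. Normalized to 57 uM ketoconazole.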

[9] = biological target: Cytochrome P450 2C19 (Homo sapiens) (UniProt P33261); assay: qHTS Assay for Inhibitors and Substrates of Cytochrome P450 2C19 (AID 899); conditions: recombinant CYP2C19, luciferin-H EGE luminescence; series mostly up to 57.1 µM; note: potency is the fitted concentration of half-maximal effect; nearly all actives have a fitted effect of over 60% in size
Sequence of Cytochrome P450 2C19 (Homo sapiens) (P33261 whole entry, looked up): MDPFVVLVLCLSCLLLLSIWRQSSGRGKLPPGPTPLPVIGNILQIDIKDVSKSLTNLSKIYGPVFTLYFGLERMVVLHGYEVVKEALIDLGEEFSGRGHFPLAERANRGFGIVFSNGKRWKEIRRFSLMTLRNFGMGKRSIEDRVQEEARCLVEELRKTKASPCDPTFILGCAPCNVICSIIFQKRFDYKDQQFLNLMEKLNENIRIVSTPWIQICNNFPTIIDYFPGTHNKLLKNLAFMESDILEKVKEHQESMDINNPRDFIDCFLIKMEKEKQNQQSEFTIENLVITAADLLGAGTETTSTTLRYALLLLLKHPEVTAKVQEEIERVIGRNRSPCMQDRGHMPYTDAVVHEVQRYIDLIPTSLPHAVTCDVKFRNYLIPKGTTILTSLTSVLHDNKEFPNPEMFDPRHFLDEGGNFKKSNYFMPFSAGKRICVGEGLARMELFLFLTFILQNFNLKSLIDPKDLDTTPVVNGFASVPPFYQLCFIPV
Method in brief: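 NADPH-dependent conversion of Luciferin-H EGE (10uM, at KM) by 5nM enzyme in 50mM KPO4, 60 min at 37C following 10 min compound preincubation. Stopped with luciferin detection buffer; luminescence read after 20 min.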

[10] = biological target: Dual specificity protein kinase CLK4 (Homo sapiens) (UniProt Q9HAZ1); assay: qHTS Assay for Inhibitors of CDC-like Kinase 4 (Kinase-Glo Assay) (AID 1770); conditions: recombinant Clk4, Kinase-Glo ATP depletion luminescence; series mostly up to 66.7 µM; note: nearly all actives have a fitted effect of over 65% in size; note: potency is the fitted concentration of half-maximal effect
Sequence of Dual specificity protein kinase CLK4 (Homo sapiens) (Q9HAZ1 whole entry, looked up): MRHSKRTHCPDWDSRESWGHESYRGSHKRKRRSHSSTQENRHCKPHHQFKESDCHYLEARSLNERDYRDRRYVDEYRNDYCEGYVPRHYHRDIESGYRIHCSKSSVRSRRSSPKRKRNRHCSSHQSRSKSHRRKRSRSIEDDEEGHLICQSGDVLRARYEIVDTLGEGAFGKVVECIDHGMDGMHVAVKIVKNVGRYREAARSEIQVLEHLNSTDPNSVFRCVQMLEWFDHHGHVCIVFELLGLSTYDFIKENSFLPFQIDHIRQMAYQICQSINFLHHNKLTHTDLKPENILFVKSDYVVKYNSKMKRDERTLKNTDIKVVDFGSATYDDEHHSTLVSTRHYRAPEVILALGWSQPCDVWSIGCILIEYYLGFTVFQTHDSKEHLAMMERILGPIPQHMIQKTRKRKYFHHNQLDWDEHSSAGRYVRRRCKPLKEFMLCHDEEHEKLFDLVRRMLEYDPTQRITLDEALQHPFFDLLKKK
Method in brief: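 25 nM Clk4 with 100 uM RS repeat peptide and 1 uM ATP (final) in Tris pH7.5, 10 mM MgCl2, 4.5 h at room temperature. Remaining ATP measured by Kinase-Glo luciferase luminescence.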

[11] = biological target: Dual specificity protein kinase CLK4 (Homo sapiens) (UniProt Q9HAZ1); assay: qHTS Assay for Inhibitors of CDC-like Kinase 4 (ADP-FP Assay) (AID 1795); conditions: Transcreener ADP fluorescence polarization; series mostly up to 50 µM; note: nearly all actives have a fitted effect of over 60% in size; note: potency is the fitted concentration of half-maximal effect
Method in brief: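 Recombinant Clk4 (6.25 nM) phosphorylated 100 uM RS repeat peptide with 1 uM ATP in 25 mM Tris pH 7.5, 10 mM MgCl2, 0.5 mM EGTA, 2.5 mM DTT, 0.01% Triton X-100 for 1 h. ADP was detected by Transcreener ADP2 competitive fluorescence polarization after 30 min at room temperature.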

[12] = biological target: Ubiquitin carboxyl-terminal hydrolase 1 (Homo sapiens) (UniProt O94782); assay: Inhibitors of USP1/UAF1: Pilot qHTS (AID 504865); conditions: purified USP1/UAF1, Ub-rhodamine cleavage fluorescence; series mostly up to 54.9 µM; note: nearly all actives have a fitted effect of over 35% in size; note: potency is the fitted concentration of half-maximal effect
Sequence of Ubiquitin carboxyl-terminal hydrolase 1 (Homo sapiens) (O94782 whole entry, looked up): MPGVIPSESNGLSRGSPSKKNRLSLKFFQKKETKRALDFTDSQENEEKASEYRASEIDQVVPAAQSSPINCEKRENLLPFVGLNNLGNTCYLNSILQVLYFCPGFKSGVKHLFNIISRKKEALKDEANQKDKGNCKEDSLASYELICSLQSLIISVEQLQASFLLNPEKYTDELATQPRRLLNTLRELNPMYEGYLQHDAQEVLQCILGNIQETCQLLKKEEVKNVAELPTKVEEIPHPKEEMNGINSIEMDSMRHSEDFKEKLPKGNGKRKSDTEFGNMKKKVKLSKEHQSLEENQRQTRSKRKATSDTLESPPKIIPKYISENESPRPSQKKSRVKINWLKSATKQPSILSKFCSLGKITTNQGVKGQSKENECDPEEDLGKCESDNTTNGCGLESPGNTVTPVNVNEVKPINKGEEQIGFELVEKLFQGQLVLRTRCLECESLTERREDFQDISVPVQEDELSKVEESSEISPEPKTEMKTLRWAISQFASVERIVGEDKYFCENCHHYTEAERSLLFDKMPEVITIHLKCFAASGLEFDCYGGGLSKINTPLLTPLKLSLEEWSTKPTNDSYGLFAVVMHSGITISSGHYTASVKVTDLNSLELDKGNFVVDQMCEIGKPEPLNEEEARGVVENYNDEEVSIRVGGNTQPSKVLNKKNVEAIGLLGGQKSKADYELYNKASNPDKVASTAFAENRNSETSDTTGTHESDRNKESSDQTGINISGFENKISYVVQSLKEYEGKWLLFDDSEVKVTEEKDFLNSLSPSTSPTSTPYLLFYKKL
Method in brief: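 USP1/UAF1 complex at 1 nM preincubated 15 min at room temperature with compound, then Ub-Rho substrate added at 150 nM final. Fluorescence (480/540 nm) read kinetically in 50 mM HEPES pH 7.8, 0.5 mM EDTA, 1 mM TCEP, 0.1 mg/ml BSA, 0.01% Tween-20.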

[13] = Primary qHTS for small molecule stabilizers of the endoplasmic reticulum resident proteome: Secreted ER Calcium Modulated Protein (SERCaMP) assay (AID 1508630); conditions: SH-SY5Y GLuc-SERCaMP (Gaussia luciferase released on ER calcium loss) secretion, thapsigargin, luminescence; series mostly up to 38.4 µM; note: % is set by controls: 0 for no effect and ±100 for the full control effect
Method in brief: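 GLuc-SERCaMP-expressing SH-SY5Y cells, pretreated 16 h with compound, are challenged with thapsigargin to empty ER calcium stores; after 4 h, coelenterazine is added directly to the medium and luminescence is imaged.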

[14] = biological target: Lysosomal acid glucosylceramidase (Homo sapiens) (UniProt P04062); assay: Glucocerebrosidase-p2 (AID 348; in the data active = potency below about 10 µM; note: potency is the fitted concentration of half-maximal effect); conditions: purified GBA, blue fluorogenic substrate, 40 min
Sequence of Lysosomal acid glucosylceramidase (Homo sapiens) (P04062 whole entry, looked up): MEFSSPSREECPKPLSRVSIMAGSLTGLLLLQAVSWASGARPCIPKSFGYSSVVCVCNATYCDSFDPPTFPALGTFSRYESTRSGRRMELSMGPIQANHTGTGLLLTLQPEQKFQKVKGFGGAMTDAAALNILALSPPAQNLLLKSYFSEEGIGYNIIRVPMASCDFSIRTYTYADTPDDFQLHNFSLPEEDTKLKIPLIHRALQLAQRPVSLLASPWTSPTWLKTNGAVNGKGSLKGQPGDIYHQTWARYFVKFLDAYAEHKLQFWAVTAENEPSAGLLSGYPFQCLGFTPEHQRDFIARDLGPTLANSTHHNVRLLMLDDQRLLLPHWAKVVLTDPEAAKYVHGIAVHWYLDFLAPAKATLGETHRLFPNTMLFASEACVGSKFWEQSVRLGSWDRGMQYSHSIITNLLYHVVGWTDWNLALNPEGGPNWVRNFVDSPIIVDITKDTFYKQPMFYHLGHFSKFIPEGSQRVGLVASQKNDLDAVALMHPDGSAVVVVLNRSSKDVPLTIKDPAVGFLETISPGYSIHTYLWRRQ
Method in brief: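 Compounds titrated from 0.6 nM upwards against 0.2 nM enzyme in pH 5.9 citric acid/KH2PO4, taurocholate, tween-20; blue fluorogenic substrate 80 uM, 40 min room temperature, stopped and read Ex 365/Em 440 for AC50.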

[15] = biological target: Glucocorticoid receptor (Homo sapiens) (UniProt P04150); assay: GR-GFP Redistribution (AID 450;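 active = compounds whose dose series gives a full or clear partial fitted curve of increased nuclear translocation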; note: potency is the fitted concentration of half-maximal effect); conditions: U2OS GR-GFP nuclear translocation, laser cytometry, 2 h
[16] = biological target: Cytochrome P450 2D6 (Homo sapiens) (UniProt P10635); assay: qHTS Assay for Inhibitors and Substrates of Cytochrome P450 2D6 (AID 891); conditions: recombinant CYP2D6, luciferin-ME EGE luminescence; series mostly up to 57.1 µM; note: potency is the fitted concentration of half-maximal effect; nearly all actives have a fitted effect of over 60% in size
Method in brief: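 Human CYP2D6 (5 nM) with 30 uM Luciferin-ME EGE (at Km) in 100 mM KPO4, compound preincubated 10 min, then NADPH regeneration system for 60 min at room temperature. Luciferin read by luminescence; normalized to 1.43 uM quinidine.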

[17] = biological target: Cytochrome P450 3A4 (Homo sapiens) (UniProt P08684); assay: qHTS Assay for Inhibitors and Substrates of Cytochrome P450 3A4 (AID 884); conditions: recombinant CYP3A4, Luciferin-PPXE luminescence; series mostly up to 57.1 µM; note: potency is the fitted concentration of half-maximal effect; nearly all actives have a fitted effect of over 50% in size
Method in brief: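 20 nM human CYP3A4 with 25 uM Luciferin-PPXE (at KM) in 200 mM KPO4, preincubated 10 min with compound; NADPH regeneration started a 60 min RT reaction. Luciferin detected by luminescence, normalized to 57 uM ketoconazole as full inhibition.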

[18] = biological target: Cytochrome P450 2C9 (Homo sapiens) (UniProt P11712); assay: qHTS Assay for Inhibitors and Substrates of Cytochrome P450 2C9 (AID 883); conditions: recombinant CYP2C9, luciferin-H luminescence, 60 min; series mostly up to 57.1 µM; note: potency is the fitted concentration of half-maximal effect; nearly all actives have a fitted effect of over 60% in size
Method in brief: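 A luminogenic readout tracked human CYP2C9 (10nM) converting deoxyluciferin (100uM, at KM) in 25mM KPO4 during 60 min at 37C with regenerated NADPH. Values normalized to 57uM sulphaphenazole as complete inhibition.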

Structure (SMILES)	activity change, negative = inhibition [1]	Potency [2]	activity change, negative = inhibition [3]	activity, negative = inhibition [4]	Potency [5]	Potency [6]	Potency [7]	Potency [8]	Potency [9]	Potency [10]	Potency [11]	Potency [12]	outcome [13]	Potency [14]	Potency [15]	Potency [16]	Potency [17]	Potency [18]
O=c1c(-c2cccs2)nc2cncnc2n1Cc1ccc(F)cc1	-19.2%	2.51 µM (active)	-15.7%	-3.58%	> 46 µM	inactive	inactive	inactive	7.94 µM (active)	inactive	inactive	inactive	inactive					
CCNc1ncc2nc(-c3ccc(OC)cc3)c(=O)n(CCc3ccccc3)c2n1	107% [activator] (active)			122% [activator] (active)	> 46 µM	inactive				inactive	inactive	inactive	inactive	> 11.4 µM	> 9.22 µM			
COc1ccc(-n2c(=O)c(-c3ccc(F)c(F)c3)nc3cncnc32)cc1	-1.43%		1.94%	-16.2%	> 46 µM	inactive	inactive	inactive		inactive	inactive	inactive	inactive	> 11.4 µM	> 9.22 µM			
CCNc1ncc2nc(-c3cccs3)c(=O)n(Cc3ccc(F)cc3)c2n1	24.9%	10 µM (active)	-12.4%		> 46 µM		inactive	inactive		inactive	inactive	20 µM (active)	inactive	> 11.4 µM	> 9.22 µM			
CCNc1ncc2nc(-c3cc(F)cc(F)c3)c(=O)n(CCC#N)c2n1	28.7%		-24.5%		> 46 µM	inactive	inactive			31.6 µM (active)	inactive	inactive	inactive	> 11.4 µM	> 9.22 µM	0.0631 µM (active)		
COCCNc1nc(-c2cccc(NS(C)(=O)=O)c2)nc2ccccc12	-25.4%	3.16 µM (active)	22.3%	-10.1%	> 46 µM	inactive		inactive		11.2 µM (active)	14.1 µM (active)		inactive	> 11.4 µM	> 46 µM			
Clc1ccccc1-c1nc(NCc2cccs2)c2ccccc2n1		1 µM (active)	-8.75%	0.228%	> 46 µM	inactive		inactive	7.94 µM (active)	7.94 µM (active)	12.6 µM (active)	14.1 µM (active)	inactive		> 46 µM		6.31 µM (active)	
COCCn1c(=O)c(-c2cccs2)nc2cncnc21	-17.4%	3.16 µM (active)	11.8%	-2.25%	> 46 µM	inactive		inactive		inactive	inactive	inactive	inactive	> 11.4 µM	> 9.22 µM			
O=c1c(-c2cccc(F)c2)nc2cncnc2n1Cc1ccccc1Cl	-4.26%	3.98 µM (active)	-7.87%	4.32%	> 46 µM	inactive		inactive	0.794 µM (active)	inactive	inactive	inactive	inactive	> 11.4 µM	> 9.22 µM			7.94 µM (active)
COc1ccccc1CNc1cc(-c2ccoc2)ncn1	-15.7%	15.8 µM (active)	-9.53%	6.29%	> 46 µM	inactive	inactive	inactive		inactive	inactive	inactive	inactive	> 11.4 µM	> 46 µM			
COc1ccccc1CNc1cc(-c2ccccc2C)ncn1	-17.3%	5.01 µM (active)	-18.6%	14.3%	> 46 µM	inactive		inactive		inactive	inactive		inactive	> 11.4 µM	> 46 µM			
CN(C)c1ccc(-c2cncnc2Nc2ccccc2)cc1	-29.4%	0.398 µM (active)	-2.66%	-12%	> 46 µM			inactive	0.316 µM (active)	22.4 µM (active)	inactive	inactive	inactive	> 11.4 µM	> 46 µM		0.631 µM (active)	
COc1cccc(Cn2c(=O)cnc3cnc(OCc4ccccc4)nc32)c1	-24.3%	12.6 µM (active)	-4.5%	-13.2%	> 46 µM	inactive		inactive		inactive	inactive	inactive	inactive	> 11.4 µM	> 9.22 µM			
